Calls of active or inactive are those of the source. The calls were made as follows: active = hit-call score of the fitted dose curve at least 0.9, where 1 is the maximum; inactive = score below 0.9.
Assays:
[1] = BSK_hDFCGF_SRB: Viability Assessment in the BioMAP Diversity Plus: hDFCGF Assay (AID 2283061); conditions: primary human foreskin fibroblasts;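 also: cells exposed to compound for 24 h before the read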
Procedure, shortened: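 Viability was read as total protein: after 10% TCA fixation, wells were stained with 0.1% sulforhodamine B and read at 560 nm. Primary human foreskin fibroblasts were dosed for 24 h, with bidirectional fitting versus DMSO.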

[2] = read-out: TIMP metallopeptidase inhibitor 1 (TIMP1), TIMP1 (gene 7076); experiment: BSK_hDFCGF_TIMP1: BioMAP Diversity Plus: hDFCGF Assay for TIMP metallopeptidase inhibitor 1 (TIMP1) Biomarker Activity (AID 2283062); conditions: primary human foreskin fibroblasts; actives raise or lower the signal
Procedure, shortened: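 TIMP-1 measured by ELISA 24 h after chemical dosing of primary human skin fibroblasts, with gain or loss fitted relative to DMSO. Parallel SRB staining (560 nm) monitored overt cytotoxicity.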

[3] = read-out: Monokine induced gamma interferon (MIG), CXCL9 (gene 4283); experiment: BSK_hDFCGF_MIG: BioMAP Diversity Plus: hDFCGF Assay for Monokine induced gamma interferon (MIG) Biomarker Activity (AID 2283063); conditions: primary human foreskin fibroblasts; actives raise or lower the signal
Procedure, shortened: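 Human primary foreskin fibroblasts in the hDFCGF system, exposed to test chemical for 24 h; MIG measured by ELISA. Bidirectional curve fitting against DMSO negative control as activity baseline.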

[4] = read-out: Matrix Metallopeptidase 1 (MMP1), MMP1 (gene 4312); experiment: BSK_hDFCGF_MMP1: BioMAP Diversity Plus: hDFCGF Assay for Matrix Metallopeptidase 1 (MMP1) Biomarker Activity (AID 2283064); conditions: primary human foreskin fibroblasts; actives raise or lower the signal
Procedure, shortened: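 ELISA read-out of MMP1 from human foreskin fibroblasts (primary skin cells), 24 h post-dose. Gain or loss of signal was fitted bidirectionally versus DMSO negative control; cytotoxicity was checked by SRB in parallel cultures.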

[5] = read-out: Vascular cell adhesion molecule 1 (VCAM1), VCAM1 (gene 7412); experiment: BSK_hDFCGF_VCAM1: BioMAP Diversity Plus: hDFCGF Assay for Vascular cell adhesion molecule 1 (VCAM1) Biomarker Activity (AID 2283065); conditions: primary human foreskin fibroblasts; actives raise or lower the signal
Procedure, shortened: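 ELISA readout of VCAM-1 on human dermal fibroblast primary cultures, 24 h after chemical exposure. Gain or loss of signal fitted in both directions against DMSO baseline.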

[6] = read-out: Plasminogen activator inhibitor-1 (PAI1), SERPINE1 (gene 5054); experiment: BSK_hDFCGF_PAI1: BioMAP Diversity Plus: hDFCGF Assay for Plasminogen activator inhibitor-1 (PAI1) Biomarker Activity (AID 2283066); conditions: primary human foreskin fibroblasts; actives raise or lower the signal
Procedure, shortened: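 Human skin fibroblast cultures receive chemical for 24 h before PAI-1 is measured by ELISA; signal changes are fitted bidirectionally against DMSO-treated wells.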

[7] = read-out: Intercellular Adhesion Molecule 1 (ICAM1), ICAM1 (gene 3383); experiment: BSK_KF3CT_ICAM1: BioMAP Diversity Plus: KF3CT Assay for Intercellular Adhesion Molecule 1 (ICAM1) Biomarker Activity (AID 2283067); conditions: primary human keratinocytes with fibroblasts; actives raise or lower the signal
Procedure, shortened: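 Cell-surface ICAM-1 was measured by ELISA 24 h after dosing primary human skin keratinocytes co-cultured with fibroblasts. Parallel SRB staining tracked overt cytotoxicity. Gain or loss of signal was fitted relative to DMSO.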

[8] = read-out: Interferon-gamma inducible Protein 10 (IP10), CXCL10 (gene 3627); experiment: BSK_KF3CT_IP10: BioMAP Diversity Plus: KF3CT Assay for Interferon-gamma inducible Protein 10 (IP10) Biomarker Activity (AID 2283068); conditions: primary human keratinocytes with fibroblasts; actives raise or lower the signal
Procedure, shortened: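 KF3CT co-culture (keratinocytes + foreskin fibroblasts), 24 h compound, IP-10 by ELISA; bidirectional fit vs DMSO baseline.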

[9] = BSK_KF3CT_SRB: Viability Assessment in the BioMAP Diversity Plus: KF3CT Assay (AID 2283069); conditions: primary human keratinocytes with fibroblasts;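 also: total protein by sulforhodamine B staining as a cytotoxicity measure; read 24 h after compound addition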
Procedure, shortened: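 SRB read-out at 560 nm (0.1% stain, TCA-fixed cells) gauges overt cytotoxicity in a human skin keratinocyte–fibroblast co-culture 24 h post-dosing. Signal change was fitted bidirectionally relative to DMSO control.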

[10] = read-out: Interleukin-1 alpha (IL1a), IL1A (gene 3552); experiment: BSK_KF3CT_IL1a: BioMAP Diversity Plus: KF3CT Assay for Interleukin-1 alpha (IL1a) Biomarker Activity (AID 2283070); conditions: primary human keratinocytes with fibroblasts; actives raise or lower the signal
Procedure, shortened: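 Primary skin co-culture (keratinocytes, foreskin fibroblasts), 24 h exposure; ELISA for IL-1a; bidirectional curve fit vs DMSO.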

[11] = read-out: TIMP metallopeptidase inhibitor 2 (TIMP2), TIMP2 (gene 7077); experiment: BSK_KF3CT_TIMP2: BioMAP Diversity Plus: KF3CT Assay for TIMP metallopeptidase inhibitor 2 (TIMP2) Biomarker Activity (AID 2283071); conditions: primary human keratinocytes with fibroblasts; actives raise or lower the signal
Procedure, shortened: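 Measurements come from ELISA detection of TIMP-2 at 24 hours in a dosed human keratinocyte and foreskin fibroblast co-culture. DMSO serves as negative control and baseline.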

[12] = read-out: Transforming growth factor beta 1 (TGFb1), TGFB1 (gene 7040); experiment: BSK_KF3CT_TGFb1: BioMAP Diversity Plus: KF3CT Assay for Transforming growth factor beta 1 (TGFb1) Biomarker Activity (AID 2283072); conditions: primary human keratinocytes with fibroblasts; actives raise or lower the signal
Procedure, shortened: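 TGF-b1 ELISA on a 24 h dosed co-culture of human keratinocytes and foreskin fibroblasts; cytotoxicity tracked in parallel cultures by SRB staining.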

[13] = read-out: C-C motif chemokine 2 (Homo sapiens) (UniProt P13500); experiment: BSK_KF3CT_MCP1: BioMAP Diversity Plus: KF3CT Assay for Monocyte Chemoattractant Protein 1 (MCP1/CCL2) Biomarker Activity (AID 2283073); conditions: primary human keratinocytes with fibroblasts; actives raise or lower the signal
Procedure, shortened: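 ELISA read-out of MCP-1, 24 h post-dose, in primary human skin keratinocytes co-cultured with fibroblasts. Parallel SRB staining monitors cytotoxicity; changes fitted both directions relative to DMSO.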

[14] = read-out: Matrix Metallopeptidase 9 (MMP9), MMP9 (gene 4318); experiment: BSK_KF3CT_MMP9: BioMAP Diversity Plus: KF3CT Assay for Matrix Metallopeptidase 9 (MMP9) Biomarker Activity (AID 2283074); conditions: primary human keratinocytes with fibroblasts; actives raise or lower the signal
Procedure, shortened: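 ELISA read-out of MMP-9 at 24 h post-dosing in a co-culture of human skin keratinocytes and foreskin fibroblasts. Gain or loss of signal was fitted in both directions against DMSO.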

[15] = read-out: urokinase plasminogen activator (uPA), PLAU (gene 5328); experiment: BSK_KF3CT_uPA: BioMAP Diversity Plus: KF3CT Assay for urokinase plasminogen activator (uPA) Biomarker Activity (AID 2283075); conditions: primary human keratinocytes with fibroblasts; actives raise or lower the signal
Procedure, shortened: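 Skin co-culture (keratinocytes + foreskin fibroblasts), human primary; 24 h post-dose; uPA by ELISA; gain/loss fit vs DMSO baseline.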

CD40, CD40 (gene 958) = experiment: BSK_LPS_CD40: BioMAP Diversity Plus: LPS Assay for CD40 Biomarker Activity (AID 2283076); conditions: primary human HUVEC with PBMC; actives raise or lower the signal
Procedure, shortened: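 In the LPS system of human endothelial cells with peripheral blood mononuclear cells, CD40 levels were read by ELISA 24 h post-treatment. Signal changes in either direction were fitted against the DMSO baseline, with parallel SRB protein staining.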

[16] = read-out: E-selectin (Homo sapiens) (UniProt P16581); experiment: BSK_LPS_Eselectin: BioMAP Diversity Plus: LPS Assay for Eselectin Biomarker Activity (AID 2283077); conditions: primary human HUVEC with PBMC; actives raise or lower the signal
Procedure, shortened: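 E-selectin ELISA on LPS-stimulated endothelial cell/PBMC co-cultures, read 24 h post-treatment; gains and losses fitted against DMSO. Parallel SRB staining (0.1% SRB after 10% TCA fixation, 560 nm) flags overt cytotoxicity.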

[17] = read-out: Interleukin-8 (IL8), CXCL8 (gene 3576); experiment: BSK_LPS_IL8: BioMAP Diversity Plus: LPS Assay for Interleukin-8 (IL8) Biomarker Activity (AID 2283078); conditions: primary human HUVEC with PBMC; actives raise or lower the signal
Procedure, shortened: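 ELISA read-out of IL-8 after 24 h chemical treatment of LPS-activated endothelial/PBMC human primary co-cultures. Changes either up or down relative to DMSO; overt cytotoxicity checked by sulforhodamine B staining in parallel wells.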

[18] = BSK_LPS_SRB: Viability Assessment in the BioMAP Diversity Plus: LPS Assay (AID 2283079); conditions: primary human HUVEC with PBMC;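 also: total protein by sulforhodamine B absorbance as a cytotoxicity measure; measured one day after compound addition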
Procedure, shortened: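 SRB viability endpoint: cells fixed with 10% TCA, stained with 0.1% SRB, read at 560 nm, 24 h post-dose. HUVEC/PBMC co-culture; signal change in either direction scored relative to DMSO.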

[19] = read-out: Interleukin-1 alpha (IL1a), IL1A (gene 3552); experiment: BSK_LPS_IL1a: BioMAP Diversity Plus: LPS Assay for Interleukin-1 alpha (IL1a) Biomarker Activity (AID 2283080); conditions: primary human HUVEC with PBMC; actives raise or lower the signal
Procedure, shortened: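 Readout is IL-1a level by ELISA, 24 h post-dose, fitted as gain or loss relative to DMSO. System: LPS-activated human primary co-culture of vascular endothelium and peripheral blood mononuclear cells, with parallel SRB total-protein cytotoxicity.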

Measured: AC50

E-selectin (Homo sapiens), sequence (P16581 whole entry, looked up): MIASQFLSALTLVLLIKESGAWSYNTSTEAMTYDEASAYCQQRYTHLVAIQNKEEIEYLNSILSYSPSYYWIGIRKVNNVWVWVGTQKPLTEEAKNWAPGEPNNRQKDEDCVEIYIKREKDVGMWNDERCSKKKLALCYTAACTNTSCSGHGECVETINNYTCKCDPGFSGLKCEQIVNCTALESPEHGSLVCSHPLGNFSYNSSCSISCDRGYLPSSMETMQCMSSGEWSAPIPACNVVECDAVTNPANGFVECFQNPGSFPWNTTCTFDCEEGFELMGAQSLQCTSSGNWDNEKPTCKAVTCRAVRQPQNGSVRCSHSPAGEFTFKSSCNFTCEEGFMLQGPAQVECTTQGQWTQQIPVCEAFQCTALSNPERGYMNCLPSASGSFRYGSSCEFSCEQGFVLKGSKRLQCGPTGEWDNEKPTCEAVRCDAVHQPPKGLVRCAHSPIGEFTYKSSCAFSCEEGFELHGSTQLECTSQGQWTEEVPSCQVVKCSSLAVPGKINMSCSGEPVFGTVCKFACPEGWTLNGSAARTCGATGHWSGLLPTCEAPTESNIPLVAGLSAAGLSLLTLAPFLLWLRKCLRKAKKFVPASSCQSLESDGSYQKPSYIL

Cn1c(-c2ccccc2)cc(-c2ccccc2)[n+]1C
active: [2] 20 µM | [8] 7.72 µM | [11] 23.8 µM | [15] 12 µM
inactive: all other assays above

CS(=O)(=O)c1cc(C(F)(F)F)ccc1C(=O)c1cnoc1C1CC1
inactive: all assays above

CC1(C)CCC(=Cc2ccc(Cl)cc2)C1(O)Cn1cncn1 (stereo not given)
inactive: all assays above

CCOP(=S)(OCC)Oc1nc(Cl)n(C(C)C)n1
inactive: all assays above

CC(C)N1C(=O)c2ccccc2NS1(=O)=O
active: [2] 3.97 µM | [13] 535 nM
inactive: all other assays above

CCCCC(O)(Cn1cncn1)c1ccc(Cl)cc1Cl (stereo not given)
active: [4] 12.7 µM | [6] 21.2 µM
inactive: all other assays above

— PubChem BioAssay (EPA / NIEHS)
